From PubChem BioAssay
Only a selection was taken, and hits are over-represented in it overall.
GIRK2 activator: Activators of human GIRK2-containing channels; HEK293 GIRK2/NPY4 cells, thallium flux fluorescence; activation (% efficacy), % for hits at 37.5 µM; 34,000 tested, under 10 active; AID 1259324;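 active means primary screen hit, no activity in plain HEK293 cells, and in GIRK2-only cells above 5% efficacy rising with concentration; inactive means the rest, including fluorescent compounds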;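 further: efficacy is normalized control-subtracted fluorescence 15 s after thallium addition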
AMPAR-TARP mod: GluA2-stargazin AMPA receptor complex modulation; calls only at 30 µM; O88602+P19491; HEK293 GluA2+stargazin, membrane potential dye (FDSS), glutamate EC50; hits were called plate by plate, in both directions; AID 1259245; actives 3.5% (n = 40,000);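 active means any of four per-well response measures lying three or more SD from its plate-wide compound average, in either direction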
Target sequence (O88602 whole entry, looked up): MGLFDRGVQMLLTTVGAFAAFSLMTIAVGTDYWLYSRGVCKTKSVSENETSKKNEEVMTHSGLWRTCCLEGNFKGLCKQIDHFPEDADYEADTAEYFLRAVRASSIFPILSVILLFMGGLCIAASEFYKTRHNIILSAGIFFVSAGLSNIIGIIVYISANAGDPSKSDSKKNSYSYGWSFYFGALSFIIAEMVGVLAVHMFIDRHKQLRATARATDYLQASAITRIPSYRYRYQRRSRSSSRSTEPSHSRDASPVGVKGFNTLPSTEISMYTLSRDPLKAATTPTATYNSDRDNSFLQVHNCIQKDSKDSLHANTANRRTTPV
Target sequence (P19491 whole entry, looked up): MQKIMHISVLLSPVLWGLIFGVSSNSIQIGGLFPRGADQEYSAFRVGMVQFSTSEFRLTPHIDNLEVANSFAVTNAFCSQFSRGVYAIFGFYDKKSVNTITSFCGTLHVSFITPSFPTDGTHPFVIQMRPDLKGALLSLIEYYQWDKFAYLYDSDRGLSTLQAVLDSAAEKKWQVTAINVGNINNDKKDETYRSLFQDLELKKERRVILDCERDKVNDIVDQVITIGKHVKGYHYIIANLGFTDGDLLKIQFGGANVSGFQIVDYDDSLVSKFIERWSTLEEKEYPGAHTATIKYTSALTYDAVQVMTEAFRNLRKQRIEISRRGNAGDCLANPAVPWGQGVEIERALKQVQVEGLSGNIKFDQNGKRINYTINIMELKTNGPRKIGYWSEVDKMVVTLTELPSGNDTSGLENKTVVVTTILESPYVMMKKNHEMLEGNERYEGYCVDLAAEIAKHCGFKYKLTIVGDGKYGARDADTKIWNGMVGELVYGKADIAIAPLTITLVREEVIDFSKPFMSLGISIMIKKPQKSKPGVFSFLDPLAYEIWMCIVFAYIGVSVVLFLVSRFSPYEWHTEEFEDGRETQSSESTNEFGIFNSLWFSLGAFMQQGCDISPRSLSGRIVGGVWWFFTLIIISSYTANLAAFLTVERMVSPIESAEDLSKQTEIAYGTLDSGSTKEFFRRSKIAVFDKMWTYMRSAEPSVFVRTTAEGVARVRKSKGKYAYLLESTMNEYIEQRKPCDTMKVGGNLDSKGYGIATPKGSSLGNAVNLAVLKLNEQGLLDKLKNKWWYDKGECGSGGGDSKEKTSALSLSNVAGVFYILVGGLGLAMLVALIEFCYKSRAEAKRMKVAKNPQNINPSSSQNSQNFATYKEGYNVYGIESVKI
Calls only; - = inactive; . = no result shown; + = active, no number.

SMILES | GIRK2 activator | AMPAR-TARP mod
CC(C(=O)NCCc1cccs1)n1nnc2ccccc2c1=O (centres undefined) | - | -
O=C(NCC(O)c1ccsc1)Nc1ccc(C(F)(F)F)cc1 (centres undefined) | - | -
CC(C)(C)n1ncc2c(=O)n(NC(=O)c3cc(Br)ccc3Cl)cnc21 | - | +
COc1ccc(-c2noc(CSc3nc4ccccc4c(=O)n3Cc3ccco3)n2)cc1OC | . | +
CSc1nn(CC(=O)Nc2ccc(Br)cc2)c(N)c1S(=O)(=O)c1ccc(C)cc1 | - | -
COc1ccc(-c2csc(NC(=O)c3cccc(S(=O)(=O)C(C)C)c3)n2)cc1C | - | -
O=C(NCc1ccsc1)C1CCCCC1 | - | +
COCCCNC(=O)c1nn(-c2ccc(F)cc2)cc1OC | - | -
CSc1ccccc1NC(=O)C(=O)NCCc1ccc(Cl)cc1 | - | +
Cn1nc2c3c(cccc3c1=O)-c1ccccc1-2 | . | +
COC(=O)CSc1ccnc2c1c(=O)n(C)c(=O)n2C | - | +
O=C(Nc1cccc(Cl)c1)Nc1cccc(-c2cnc3n2CCC3)c1 | - | -
COc1cccc(C(CNC(=O)Nc2ccccc2)N2CCOCC2)c1 (centres undefined) | - | -
CCC(C)NC(=O)c1cc2cc(Br)cc(OC)c2oc1=O (centres undefined) | - | -
O=C(N1CCC(Cn2cccn2)CC1)C1(c2cccs2)CCCC1 | - | -
O=C(c1ccc(F)cc1)N1CCN(Cc2nnnn2-c2ccc(F)c(F)c2)CC1 | - | -
COC(=O)c1sc2ccccc2c1S(=O)(=O)N1CCN(c2cccc(C)c2)C(C)C1 (centres undefined) | . | -
COc1ccc(Br)c(C(=O)Nc2cccc(-c3cnc4n3CCC4)c2)c1 | - | -
O=C1CN(CCc2cccs2)C2CS(=O)(=O)CC2N1c1cccc(Cl)c1 (centres undefined) | - | -
O=C(NCCc1cccs1)c1nnn(-c2ccccc2Cl)c1-c1ccncc1 | - | +
CN(C)C(=O)Cc1ccc(NC(=O)Nc2ccc(Cl)c(Cl)c2)cc1 | - | +
Cc1ccsc1C(O)CNC(=O)C(c1ccccc1)c1ccccc1 (centres undefined) | - | +
O=C(Nc1cccc2nsnc12)C1CN(C(=O)c2cccs2)C1 | - | -
O=C(CSCc1ccccc1)Nc1cc(-c2cccs2)nn1CCO | - | -
Cc1cc(-c2nnc(NC(=O)Cc3ccc4c(c3)OCO4)o2)nn1C | - | -
SMILES | GIRK2 activator | AMPAR-TARP mod
CC(C)OCCCNC(=O)C(=O)NCCC1=CCCCC1 | - | -
COC(=O)c1sccc1S(=O)(=O)N(CC(=O)Nc1ccccc1OC)c1ccccc1 | - | -
CCCCn1c(SCc2nc(-c3ccc(Cl)cc3)no2)nc2ccsc2c1=O | - | +
COc1ccccc1-c1cnn2c(NCCN3CCOCC3)cc(C)nc12 | - | -
CSc1ccccc1NC(=O)C(=O)NCC1CCN(C2CCCC2)CC1 | - | +
CCCNC(=O)CCCCn1c(=O)c2ccccc2n(CC(=O)Nc2ccc(F)c(Cl)c2)c1=O | - | -
O=C(NCC1CCN(c2ncccn2)CC1)Nc1cccc(C(F)(F)F)c1 | - | +
O=C(NC1CCCCCC1)c1n[nH]c2ccccc12 | . | -
COc1ccc(C(=O)Nc2ccc(N3CCCC3=O)cc2)cc1 | - | +
COc1ccccc1OCC(O)CN1C(C)(C)CC(O)CC1(C)C (centres undefined) | - | -
CC(=O)N1CCN(c2ccnc3c2c(=O)n(CC(=O)N2CCOCC2)c(=O)n3C)CC1 | . | -
COc1ccc(OC)c(-c2ccc(=O)n(CCNC(=O)Nc3ccccc3)n2)c1 | - | -
O=C(CCc1csc(NC(=O)c2ccc(F)cc2)n1)NCC1CCCCC1 | - | -
O=C(NCCCn1cccc1)c1cc(-c2ccccc2)n[nH]1 | - | -
O=C(NCCCn1cccc1)c1c(F)cccc1F | - | +
Cc1nc2c(sc3ccccc32)c(=O)n1CC(=O)NCc1ccc2c(c1)OCO2 | - | .
NC(=O)CSc1nc(-c2ccccc2)c(NC(=O)CCc2ccccc2)s1 | - | +
CC1CCN(c2ncc3c(=O)n(CC(=O)Nc4cccc(Cl)c4)cnc3n2)CC1 | - | -
COc1ccc(C(=O)CSc2ccnc3c2c(=O)n(C)c(=O)n3C)cc1 | - | -
CCOc1ccc2c(c1)sc(=NC(=O)c1ccc(S(=O)(=O)C(C)C)cc1)n2CCOC | - | +
CCOC(=O)N1CCN(C(=O)CCCCCn2c(=S)[nH]c3ccccc3c2=O)CC1 | - | -
CC1CCN(c2ccc(N3CCN(C(=O)c4cccs4)CC3)nn2)CC1 | - | -
COc1ccccc1CNC(=O)CCc1csc(NC(=O)c2ccc(F)cc2)n1 | - | -
O=C(c1ccccn1)N1CC(c2nc(-c3ccco3)no2)C1 | - | .
Nc1nc(SCC(=O)NCc2ccccc2)ncc1S(=O)(=O)c1cccs1 | - | -
SMILES | GIRK2 activator | AMPAR-TARP mod
COc1ccc(NC(=O)Cc2ccc(SC)cc2)cc1 | . | -
CS(=O)(=O)c1ccc2nc(NC(=O)Cn3cccn3)sc2c1 | - | -
COc1cn(CC(=O)Nc2ccc(C(N)=O)cc2)c(CSc2nnnn2C)cc1=O | - | -
CCOC(=O)N1CCN(C(=O)c2nn(-c3ccc(F)cc3)cc2OCC)CC1 | - | -
CC(=O)Nc1ccc(S(=O)(=O)N2CCN(c3c(C)cccc3C)CC2)cc1 | . | -
Cc1ccc2c(=O)c(-c3nc(-c4ccccc4C)no3)cn(CC(=O)NCc3ccccc3Cl)c2n1 | - | -
O=C(CCCS(=O)(=O)c1ccc(Cl)cc1)Nc1nc(-c2cc([N+](=O)[O-])cs2)cs1 | . | -
COc1ccc(S(=O)(=O)N2CCCc3cc(NS(=O)(=O)c4cccc(C)c4)ccc32)cc1 | . | +
O=C(/C=C/c1ccc2c(c1)OCO2)N1CCN(C(=O)c2cnn3ccccc23)CC1 | - | -
Cc1cc(C)cc(C(=O)N2CCN(c3nc(C)cc(N4CCCCC4)n3)CC2)c1 | . | -
CCOc1ccc2ccccc2c1C(=O)NCC(c1ccc(F)cc1)N1CCOCC1 (centres undefined) | . | +
CCOc1ccc(NC(=O)NCCOc2ccc3nnc(-c4cccc(F)c4)n3n2)cc1 | - | -
Cn1c(=O)c2c(ncn2CC(=O)NCc2ccccc2)n(C)c1=O | . | +
COc1ccccc1OCC(O)CN1CC(C)CC(C)C1 (centres undefined) | - | -
CN1CCN(c2nc3c(c(=O)[nH]c(=O)n3C)n2CC(=O)c2ccc([N+](=O)[O-])cc2)CC1 | . | +
CC(C)N1CCc2c(sc(NC(=O)c3ccco3)c2-c2nc3ccccc3s2)C1 | . | +
CCOc1ccc(CC(=O)Nc2ccc3c(c2)CCCN3S(=O)(=O)c2ccc(C)cc2)cc1 | . | +
COc1ccccc1CCNC(=O)CC1CCCCN1S(=O)(=O)c1ccc(C)cc1 (centres undefined) | . | +
O=C(C1CC1)N1CCN(c2ccc(-c3ccc(Cl)cc3)nn2)CC1 | - | -
CCOC(=O)N1CCN(C(=O)CSc2nnc(-c3cccnc3)o2)CC1 | . | -
COc1ccc(S(=O)(=O)NCC(C)(O)CCSC)cc1Cl (centres undefined) | - | +
COCCNC(=O)C(=O)Nc1c2c(nn1C(C)(C)C)CSC2 | - | -
COc1ccccc1OCC(=O)Nc1ccc(CC(=O)NC2CC2)cc1 | - | -
CC(C)(C)n1nc2c(c1-n1cccc1)CN(C(=O)Cn1c(=O)oc3ccccc31)C2 | - | -
